# LASV entry inh – inhibitors of Lassa virus binding or cell entry. Potency, µM (series often up to 37.9 µM), for the others: at the top dose activity change, negative = inhibition, hits mostly inhibitors. Lassa virus pseudotype entry inhibition, cell reporter. actives 1.2% (n = 300,000). AID 540256; calls by dose curve; tested in HEK293 cells; further: nearly all actives have a fitted effect of over 50% in size
# FMDV inh – foot and mouth disease virus antiviral activity. Potency, µM (highest dose often 57.9 µM), for inactives: at the top dose activity change, negative = inhibition, hits mostly inhibitors. actives 1.2% (n = 410,000). FMDV antiviral cell-based qHTS. AID 1159524; calls by dose curve; tested in HEK293T cells; further: read-out not given here; nearly all actives have a fitted effect of over 45% in size
# Sm TGR block – blocks Schistosoma mansoni thioredoxin glutathione reductase; purified TGR, DTNB reduction, TNB absorbance 405 nm; Potency, µM (series often up to 114 µM), without a hit: top-dose activity change, negative = inhibition, hits mostly inhibitors; actives 3% (n = 360,000); AID 485364; active means well fitted inhibition curve with a large enough effect; inconclusive means small, poorly fitted or top-dose-only effect; inactive means no such curve, though single readings can be large or run the other way; further: nearly all actives have a fitted effect of over 60% in size
#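 TGR 20 nM + NADPH 100 uM (dispensed conc.), cpd preinc 15 min RT; start with NADPH (500 uM addition) then DTNB (15 mM addition). Kinetic TNB absorbance, 405 nm filter. Four-parameter Hill fit across titration.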
# Vaccinia Venus – vaccinia inhibition (Venus reporter). Potency, µM (highest dose often 36.5 µM), without a hit: top-dose activity change, negative = inhibition, usual class: inhibitors. AID 720580. actives 0.46% (n = 330,000). Vaccinia virus Venus reporter expression, fluorescence; calls by dose curve; tested in A549 cells; further: nearly all actives have a fitted effect of over 30% in size
# VACV mCherry inh – inhibitors of vaccinia virus infection (mCherry reporter signal). Vaccinia virus mCherry reporter infection, fluorescence. Potency, µM (top dose mostly 36.5 µM), without a hit: top-dose activity change, negative = inhibition, hits mostly inhibitors. actives 0.63% (n = 310,000); calls by dose curve; tested in A549 cells; further: nearly all actives have a fitted effect of over 35% in size
# MARV entry inh – blocks Marburg virus binding to or entry into cells; Marburg virus pseudotyped entry inhibition, cell reporter; Potency, µM (highest dose often 37.8 µM), inactives show at the top dose activity change, negative = inhibition, usual class: inhibitors; actives 1.8% (n = 300,000); calls by dose curve; tested in HEK293 cells
# An asterisk follows results filed as active; i = inactive; ? = inconclusive; · = no result shown; ! = not active in a repeat; [ ] = remark or other dose. Sampled rows, rich in hits. Any-hit rate of the full collection: about 5.4%. On the % scale 0 is the no-effect control and ±100 the full control effect; potency means the concentration at half of the fitted maximal effect.
SMILES,LASV entry inh,FMDV inh,Sm TGR block,Vaccinia Venus,VACV mCherry inh,MARV entry inh
Cc1ccc(OCCSc2ncccn2)c(C)c1,10µM*,7%,5%,-16%,i,?
COC(=O)c1ccc(-n2c(C)cc(C(=O)CCl)c2C)cc1,·,32µM*,4.5µM*,·,·,·
CCn1c2ccccc2c2cc(/C=N/n3cnnc3)ccc21,-15%,·,18%[11.4 µM],?,-21%,?
CCC1CCCCN1S(=O)(=O)c1ccc(C(=O)Nc2sc3c(c2C(N)=O)CCC3)cc1 (stereo unspecified),-28%[46.1 µM],0%,35µM*,-10%,-11%,·
CN(C)c1ccc(/C=N/NC(=S)NCc2ccco2)cc1,2.1µM*,-8%,-13%,-11%,-20%,?
OCCCn1c(-c2ccccc2)nc(=S)c2c1CCCC2,10%,-9%,?,·,·,16%
CCNc1nc(CN2CCCCC2)nc2scc(-c3ccccc3)c12,?,?,-18%,-18%,-21%,4.5µM*
CCOc1ccc(N(C)C(CNS(=O)(=O)c2ccccc2)c2ccccc2)cc1 (stereo unspecified),?,-20%,4%,-8%,-25%,?
Cc1ccc2nc(N3CCN(c4cccc(C(F)(F)F)c4)CC3)c3nnnn3c2c1,-8%[46.1 µM],-23%,1%,15%,3%,·
CCc1ccccc1-n1nnc(-c2nsc(NC(=O)c3ccc(C)c(C)c3)n2)c1C,?,11µM*,6%,?,-29%[7.34 µM],·
COc1ccc(C2c3c(n(C)c4ccccc34)C(=O)N2CC(=O)Nc2cc(Cl)ccc2C)cc1 (stereo unspecified),6%[46.1 µM],-1%,0%,-7%,i,·
COc1ccc(-c2cc(OC(=O)c3cccc(C)c3)c3c(C)oc(C)c3c(=O)c2)cc1,?,-7%,13µM*,53%,13%,-9%[46.1 µM]
COC1=C[C@H](C(=O)N[C@H]2CCCC[C@H]2NC(C)=O)[C@@]2(C)Cc3ccccc3[C@@H]2CC1=O,·,·,·,·,·,-12%[14.2 µM]
CC1CC2(C)Oc3ccccc3CC2C(C)C1CNCCCN(C)C (stereo unspecified),?,?,-23%,14µM*,?,?
COc1ccccc1OCC(=O)Nc1nc(-c2ccc(Br)cc2)ns1,11%[46.1 µM],-3%,-8%,-5%,-6%,-5%[46.1 µM]
Cc1cc2oc(=O)cc(CN3CCN(S(=O)(=O)c4cccs4)CC3)c2cc1C,14µM*,?,5%,-5%,-7%,14µM*
CC(=O)Oc1ccc2ccccc2c1C(NC(=O)Cc1ccccc1)c1ccc(Cl)cc1 (stereo unspecified),5%,?,-20%,?,28µM*,?
Cc1ccc(S(=O)(=O)CNC(=S)c2ccc3ccccc3c2)cc1,-3%,-10%,3.2µM*,-12%,i,17%
COc1ccc2c(c1)c1c(c(=O)n(-c3cc(Cl)ccc3C)c(=O)n1Cc1ccc(F)cc1)n2C,14%[46.1 µM],-3%,0%,-9%,-12%,·
CCOC(=O)/C=C1\CN(C(C)c2ccccc2)S(=O)(=O)c2ccccc21 (stereo unspecified),·,21%,28µM*,-9%,-6%,·
C[C@@H]1O[C@@H](O[C@@H]2C=C3CCC4C(CC[C@]5(C)[C@@H](c6ccc(=O)oc6)CC[C@]45O)[C@@]3(C)CC2)[C@H](O)[C@H](O)[C@H]1O (stereo partly specified),·,?,-22%,0.63µM*,?,·
C/C(CC1CC(COCC(C)C)OC1=O)=N\Nc1nc(-c2ccccc2)cs1 (stereo unspecified),16%[14.3 µM],25%,56µM*,-2%,-13%,-19%
CC(C)OC(=O)[C@@H](CC(=O)O)NCc1ccccc1,·,·,·,·,·,0%
COc1cc(CN(C)CC(=O)c2[nH]c(C)c(C(C)=O)c2C)ccc1OC(F)F,-23%,?,22µM*,?,·,?
COc1cccc(-c2ccc(O)c(CNCc3cccc(OC)c3OC)c2)n1,·,-3%,·,-11%,-15%,·
SMILES,LASV entry inh,FMDV inh,Sm TGR block,Vaccinia Venus,VACV mCherry inh,MARV entry inh
Cc1ccc2[nH]c3c(=O)n(CC(=O)N4CCCC(C)C4)ncc3c2c1 (stereo unspecified),-1%[46.1 µM],-21%,1%,-10%,-20%,·
Cc1ccc(/C=C/C(=O)Nc2cc(=O)n(C)c(=O)n2C)o1,22%,21%,7.9µM*,6%,-8%,3%
NC(Cc1ccc(F)cc1)c1csc(Nc2ccccn2)n1 (stereo unspecified),·,-18%,·,?,?,·
CCc1ccc(NC(=O)Cn2c(=O)n(CC3CCCO3)c(=O)c3cc(OC)c(OC)cc32)cc1 (stereo unspecified),-23%[46.1 µM],-7%,-1%,-14%,-20%,0%[46.1 µM]
CC1CCN(Cc2nc(Cl)c3c4c(sc3n2)CCC4)CC1,·,-3%,16µM*,-18%,-12%,·
CCOc1ccc(S(=O)(=O)N2CCN(c3cc(Cl)ccc3Cl)CC2)c2ccccc12,5%[46.1 µM],-14%,-1%,-2%,-3%,?
COc1cc(/C=C/C(=O)c2c(O)cc(C)oc2=O)ccc1O,·,-6%,·,·,·,·
CCc1nnc(N/N=C/c2cc(Br)c(O)cc2O)n1N,?,1%,35µM*,?,?,?

# Compound activity (PubChem)
